# The full list was thinned out, with the strongest signals kept by preference.
# Columns and labels:
# Assay in all cases: glycan array binding signal (z-score within array); higher = stronger binding
# Conditions in all cases: glycan notation: IUPAC condensed, linker removed
# [1] = tested on: Gal(b1-3)[Fuc(a1-4)]GlcNAc
# How it was run: (§1)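 The binding signal is a Z-score computed within each array. Data were drawn from 3228 arrays in the Consortium for Functional Glycomics database, restricted to those with a known protein sequence. Scores were averaged over arrays of the same protein sequence at different concentrations or buffers, and over linkers, and negative values can be taken as non-binding.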
# [2] = tested on: Gal(b1-4)GlcNAc(b1-2)Man(a1-3)[Gal(b1-4)GlcNAc(b1-2)Man(a1-6)]Man(b1-4)GlcNAc(b1-4)[Fuc(a1-6)]GlcNAc
# How it was run: as §1
# [3] = tested on: Gal(b1-4)GlcNAc(b1-2)Man(a1-3)[Gal(b1-4)GlcNAc(b1-2)Man(a1-6)][Gal(b1-4)GlcNAc(b1-4)]Man(b1-4)GlcNAc(b1-4)[Fuc(a1-6)]GlcNAc
# How it was run: as §1
# [4] = tested on: Gal(b1-3)[Neu5Ac(a2-6)]GlcNAc(b1-4)Gal(b1-4)Glc
# How it was run: as §1
# [5] = tested on: Gal(b1-4)GalNAc(a1-3)[Fuc(a1-2)]Gal(b1-4)GlcNAc
# How it was run: as §1
# Gal(b1-4)Gal = tested on: Gal(b1-4)Gal
# How it was run: as §1
# Gal(b1-4)Glc6S = tested on: Gal(b1-4)Glc6S
# How it was run: as §1
# PILRb (Mus musculus), Q2YSF2, sequence (Q2YSF2 entry or part of it): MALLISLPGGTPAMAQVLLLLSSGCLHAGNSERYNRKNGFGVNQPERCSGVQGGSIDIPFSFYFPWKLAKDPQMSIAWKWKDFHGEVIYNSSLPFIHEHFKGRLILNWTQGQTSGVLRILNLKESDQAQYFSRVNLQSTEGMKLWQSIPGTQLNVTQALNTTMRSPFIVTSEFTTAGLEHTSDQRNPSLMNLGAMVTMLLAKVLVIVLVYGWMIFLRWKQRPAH
# C3b (Homo sapiens), P01024, sequence (P01024 23-667): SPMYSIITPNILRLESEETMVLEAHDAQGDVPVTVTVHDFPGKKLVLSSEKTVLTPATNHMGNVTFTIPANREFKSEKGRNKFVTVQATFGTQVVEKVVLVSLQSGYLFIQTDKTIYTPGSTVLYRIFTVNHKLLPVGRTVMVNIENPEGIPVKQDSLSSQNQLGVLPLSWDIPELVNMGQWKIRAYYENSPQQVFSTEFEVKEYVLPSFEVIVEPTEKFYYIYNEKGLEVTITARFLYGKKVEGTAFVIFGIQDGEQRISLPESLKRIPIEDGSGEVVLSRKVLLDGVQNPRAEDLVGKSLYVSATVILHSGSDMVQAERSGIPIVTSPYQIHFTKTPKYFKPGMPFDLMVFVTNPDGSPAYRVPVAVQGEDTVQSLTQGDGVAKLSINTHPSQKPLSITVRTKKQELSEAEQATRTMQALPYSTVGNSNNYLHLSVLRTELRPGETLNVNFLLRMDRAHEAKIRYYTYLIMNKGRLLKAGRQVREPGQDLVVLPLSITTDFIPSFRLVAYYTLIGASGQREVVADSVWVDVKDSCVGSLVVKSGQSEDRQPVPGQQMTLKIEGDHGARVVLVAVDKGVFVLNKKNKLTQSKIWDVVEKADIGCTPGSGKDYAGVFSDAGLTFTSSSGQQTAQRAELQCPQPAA
# Regenerating Gene IV (Homo sapiens), Q9BYZ8, sequence (Q9BYZ8 whole entry, looked up): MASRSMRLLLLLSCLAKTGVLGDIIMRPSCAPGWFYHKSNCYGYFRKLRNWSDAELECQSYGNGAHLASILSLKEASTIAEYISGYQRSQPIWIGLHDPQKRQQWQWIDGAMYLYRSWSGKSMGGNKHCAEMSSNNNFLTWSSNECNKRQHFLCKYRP
# Aggrecan (Rattus norvegicus), NP_071526, sequence (chain, as listed by the source): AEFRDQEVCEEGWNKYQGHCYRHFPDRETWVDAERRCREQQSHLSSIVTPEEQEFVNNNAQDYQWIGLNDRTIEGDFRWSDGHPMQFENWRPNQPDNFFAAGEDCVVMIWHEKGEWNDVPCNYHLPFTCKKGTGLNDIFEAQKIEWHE
# Avaren (Actinomycete K97), sequence (chain, as listed by the source): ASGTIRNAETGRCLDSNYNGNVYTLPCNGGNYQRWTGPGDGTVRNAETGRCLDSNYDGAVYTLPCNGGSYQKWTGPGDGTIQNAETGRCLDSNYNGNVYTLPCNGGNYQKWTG
# wLAT-1A (Homo sapiens), Q01650, sequence (Q01650 whole entry): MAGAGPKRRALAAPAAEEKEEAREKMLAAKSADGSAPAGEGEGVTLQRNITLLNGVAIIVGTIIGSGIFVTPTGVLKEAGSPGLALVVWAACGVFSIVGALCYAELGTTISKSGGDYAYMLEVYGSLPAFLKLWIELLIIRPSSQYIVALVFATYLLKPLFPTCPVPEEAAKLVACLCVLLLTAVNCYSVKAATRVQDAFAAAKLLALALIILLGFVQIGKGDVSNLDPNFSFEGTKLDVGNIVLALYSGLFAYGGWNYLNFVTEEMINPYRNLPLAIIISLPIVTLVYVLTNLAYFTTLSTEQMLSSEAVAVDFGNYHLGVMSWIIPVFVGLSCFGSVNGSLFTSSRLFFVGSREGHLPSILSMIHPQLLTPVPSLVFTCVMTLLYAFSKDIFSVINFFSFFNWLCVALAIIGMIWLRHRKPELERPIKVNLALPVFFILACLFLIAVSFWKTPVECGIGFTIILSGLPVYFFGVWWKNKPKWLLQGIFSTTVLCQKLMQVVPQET
substance,measurement,setting,value
"Aggrecan (Rattus norvegicus), NP_071526",glycan array binding signal (z-score),[1],4.94
"C3b (Homo sapiens), P01024",glycan array binding signal (z-score),[1],0.283
"Siglec-8 (Homo sapiens), Q9NYZ4",glycan array binding signal (z-score),[1]; mutation: R125K,-0.408
same,glycan array binding signal (z-score),[2],-0.08
same,glycan array binding signal (z-score),[3]; mutation: R125K,-0.535
"HARE (Homo sapiens), Q8WWQ8",glycan array binding signal (z-score),[4],1.92
"PILRb (Mus musculus), Q2YSF2",glycan array binding signal (z-score),[5],-0.547
same,glycan array binding signal (z-score),Gal(b1-4)Gal,0.167
same,glycan array binding signal (z-score),Gal(b1-4)Glc6S,1.22
"wLAT-1A (Homo sapiens), Q01650",glycan array binding signal (z-score),[5],-0.62
MpAFP RI GFP (Marinomonas primoryensis),glycan array binding signal (z-score),Gal(b1-4)Gal,-0.4
"Regenerating Gene IV (Homo sapiens), Q9BYZ8",glycan array binding signal (z-score),Gal(b1-4)Glc6S,2.4
Avaren (Actinomycete K97),glycan array binding signal (z-score),[3],-0.121

# From the supplement of paper PMC8728848
